Compound activity deposited in PubChem by National Center for Advancing Translational Sciences (NCATS).
In the library only some 2.9% were active in any assay of this set; here they are far more common.
DRD3 agonist – activates the human D3 dopamine receptor. P35462. D3R DiscoveRx beta-arrestin cells, luminescence, 90 min. max activation, %. actives 0.58% (n = 410,000). AID 652048; in the data active means max activation above about 30%; further: 0% is about no effect
Target sequence (P35462 whole entry, looked up): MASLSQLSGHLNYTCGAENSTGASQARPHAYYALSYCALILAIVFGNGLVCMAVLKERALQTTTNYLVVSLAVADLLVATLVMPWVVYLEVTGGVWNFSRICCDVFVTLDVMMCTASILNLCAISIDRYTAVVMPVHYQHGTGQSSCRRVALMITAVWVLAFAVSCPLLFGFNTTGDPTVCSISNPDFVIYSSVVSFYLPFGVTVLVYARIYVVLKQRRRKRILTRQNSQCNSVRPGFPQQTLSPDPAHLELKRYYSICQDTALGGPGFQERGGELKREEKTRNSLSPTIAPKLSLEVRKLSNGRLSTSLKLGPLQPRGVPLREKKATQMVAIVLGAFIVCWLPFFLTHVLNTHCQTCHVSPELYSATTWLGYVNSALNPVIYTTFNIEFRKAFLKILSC
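Cells at 1500/well, incubated overnight, then treated with pinned compounds (dopamine as control) for 90 min at 37 degrees C. DiscoveRx reagent added for 30 - 60 minutes at room temperature; luminescence read.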
D3 antag – D3 dopamine receptor (human) antagonism. P35462. D3R cells, DiscoveRx beta-arrestin luminescence, antagonist mode; active compounds read low. max response, negative = inhibition, %. actives 2.5% (n = 360,000). AID 652054; in the data active means max response below about -50%; inconclusive means no clear call, values can overlap the other calls; further: on the % scale 0 is the no-effect control and ±100 the full control effect
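Cells plated overnight at 1500 cells/well, then exposed to library compounds with dopamine controls for 90 minutes at 37 degrees C. DiscoveRx reagent added for 30–60 minutes at room temperature; luminescence read, quantitative HTS format.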
a7 integrin act – activators of alpha7 integrin expression for muscular dystrophy; AID 624291; actives 0.064% (n = 350,000); Potency, µM (titrated, usually from 38.3 µM), inactives show top-dose activation, actives largely listed as activators; alpha7betagal myoblasts, beta-gal FDG fluorescence, 48 h; active means well fitted activation curve with a large enough effect; inconclusive means small, poorly fitted or top-dose-only effect; inactive means no such curve, though single readings can be large or run the other way;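 further: potency means the concentration at half of the fitted maximal effect; 100% = response of the positive control SU9516; nearly all actives have a fitted effect of over 60% in size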
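Alpha7betagal+/- myoblasts (passage 13) were plated 16-24 hr, then exposed to compounds (1:260 dilution of DMSO stock) for 48 hours at 37C. After MPER lysis, β-galactosidase reporter activity was read as FDG fluorescence (ex 480/em 540) after 30 minutes.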
An asterisk follows results filed as active; ? = inconclusive; nt = no result given; ! = not confirmed by another sample; [ ] = dose if it differs, or a comment.

SMILES	DRD3 agonist	D3 antag	a7 integrin act
O=C(CCNC(=O)c1ccc(Cl)cc1)NC1CCCCCC1	-4	6	-5%
CC(C)(C)C(=O)CC1(O)C(=O)N(Cc2ccccc2)c2ccccc21 (stereo not given)	9	9	-7%
COc1ccc(Cl)cc1NS(=O)(=O)c1ccc2c(c1)NC(=O)CC(=O)N2	3	nt	nt
O=c1cc(CSc2nnc(Nc3ccccc3)s2)nc2sccn12	6	-3	-10%
COC(=O)c1ccccc1NC(=O)COc1ccc(S(=O)(=O)NC(C)C)cc1	1	0	-18%
CCCNS(=O)(=O)c1ccc(OCC(=O)NCc2ccco2)cc1	-4	25	-19%
Fc1ccc(NC(=S)NN=C2CCCCCC2)cc1	-6	-150*	-18%
O=C(C[C@H]1C/C=C\C[C@H](NC(=O)OCC2c3ccccc3-c3ccccc32)C(=O)O[C@H](c2ccccc2)CNC1=O)N[C@H](CO)Cc1ccccc1	0	5	-23%
CCCCN(CC)S(=O)(=O)c1ccc(C(=O)Nc2nnc(-c3cccs3)o2)cc1	1	-57*	-32%
CCC1CN(C(=O)NCc2ccc(C)cc2)c2cc(C)ccc2O1 (stereo not given)	-5	1	0%
Cc1ccn2c(CNCC3OCCc4ccccc43)c(C(=O)N3CCCCCC3)nc2c1 (stereo not given)	-13	-81*	-28%
CN(C)[C@@H](CO)c1nnc([C@H](Cc2ccc(O)cc2)NC(=O)C2CCNCC2)o1	0	7	-19%
COc1ccc(CCNCCC(c2ccccc2)c2ccccc2)cc1OC	0	-29	-53%
COc1ccccc1/C=C/C=N/n1c(COc2ccccc2)n[nH]c1=S	-6	-86*	-9%
Cc1ccc(CN2C(=O)CCC2C(=O)NCc2ccc3c(c2)OCO3)cc1 (stereo not given)	5	39	0%
COc1cc(C(C)=O)ccc1OCC(=O)OCCCOC(=O)COc1ccc(C(C)=O)cc1OC	-9	-18	8%
O=C(/C=C/c1ccc(Br)cc1)NC(=S)Nc1ccc(S(=O)(=O)Nc2nccs2)cc1	-25	-53*	15%
CCOc1ccc(-n2nc3ccc(NC(=O)COc4ccc(OC)cc4)cc3n2)cc1	2	nt	nt
COCCNC(=O)/C(C#N)=C/c1c(N2CCN(c3cccc(Cl)c3)CC2)nc2c(C)cccn2c1=O	-15	-5	-19%
Cc1ccc(C(c2nnnn2C(C)(C)C)N2CCC(C)CC2)cc1 (stereo not given)	-3	-52*	-30%
COc1ccc(OCC(=O)Nc2ccc3nn(-c4ccc(OC)cc4)nc3c2)cc1	62*	nt	nt
Cc1oc(-c2ccc(Cl)cc2)cc1C(=O)O	11	-2	-14%
CCN(C#N)c1nc(NC(C)C)nc(NC(C)C)n1	32*	15	-13%
Cc1ccccc1NC1=C/C(=N\S(=O)(=O)c2ccc(C(=O)O)cc2)c2ccccc2C1=O	-20	-97*	-69%
CC(=O)c1cccc(NCC(=O)Nc2cc(S(=O)(=O)N3CCCCC3)ccc2C)c1	5	18	-4%
SMILES	DRD3 agonist	D3 antag	a7 integrin act
Cc1cccc(CN(C)C[C@H]2OCc3cnnn3CCCC(=O)N([C@H](C)CO)C[C@@H]2C)c1	3	-13	-13%
CC1(C)C(=O)Nc2ccccc2N1C(=O)COC(=O)c1cc([N+](=O)[O-])ccc1N	5	-6	-1%
C=CCn1c(SCc2ccc(C(=O)O)cc2)nc2sc(C)c(C)c2c1=O	-8	2	16%
NC(=O)CCN1CCCCC1	0	3	20%
O=C(CCC(=O)Nc1ccccc1Cl)N/N=C/c1c[nH]c2ccccc12	2	13	-2%
COc1cccc(C#Cc2c(C=O)n(C)c3ccccc23)c1	56*	69	-11%
Nc1nonc1-n1nnc(C(=O)N/N=C/c2ccccc2Cl)c1CSc1ccccc1	3	-15	-25%
Cc1cc(C)c(C)c(OCCN2CCOCC2)c1	-20	-1	24%
CCOCCCNC(=O)C(c1ccc(Cl)cc1)N1CCC2(CC1)OCCO2 (stereo not given)	-11	-55*	13%
Cc1ccc(N(CC2=NCCN2)c2cccc(O)c2)cc1	-67	-63*!	nt
COCCNCCCCOc1ccc(C)cc1[N+](=O)[O-]	-25	0	-41%
CCN(CC)C(=O)c1[nH]cnc1C(=O)N[C@@H](C)C(=O)OCc1ccccc1	-8	-29	0%
Cc1noc(C)c1S(=O)(=O)Nc1ccc2c(c1)C(=O)N([C@H](C)CO)C[C@H](C)[C@@H](CN(C)S(=O)(=O)c1ccc(F)cc1)O2	9	18	-7%
Cc1c(NC2(C#N)CCCC2)c(=O)n(-c2ccccc2)n1C	2	20	-20%
O=C(COC(=O)Cc1ccc(Cl)cc1)NCc1ccc2c(c1)OCO2	-15	-7	3%
CC(C)C[C@@H](CNCC(=O)[C@H](CC(C)C)NC(=O)c1[nH]cnc1C(=O)N[C@@H](C)CN)NC(=O)c1nc[nH]c1C(=O)N[C@@H](C)C(=O)O	1	-1	21%
O=C(N/N=C/c1cc2ccccc2nc1Cl)/C(=C/c1cccs1)NC(=O)c1ccccc1	-2	19	5%
COc1ccc(OC)c(NC(=O)c2ccc(CN3CCc4ccccc4C3)cc2)c1	-13	-109*	-12%
O=C(C[n+]1ccc2ccccc2c1)Nc1cc(C(F)(F)F)ccc1Cl	-36	-68*	-31%
Cc1ccc(NC(=O)c2cnccn2)c(Br)c1	3	17	5%
O=C(COc1ccc(F)cc1)NCCN1CCCC1	-15	-57*	0%
Cc1ccc(CNC(=O)c2cc(S(=O)(=O)N3CCCCCC3)cn2C)cc1	2	nt	nt
CC[C@]12c3[nH]c4ccccc4c3CCN1C(=O)C(CC(=O)NCCCN(C)C)C[C@@H]2C(=O)N1CCN(C(=O)C2CC2)CC1 (stereo not given in full)	-8	-59*	16%
O=c1ccc2cc([N+](=O)[O-])c(CCO)cc2o1	5	-52*	7%
CC1CCN(CCC(=O)Nc2ccc(F)c(F)c2)CC1	-20	-51*	11%
SMILES	DRD3 agonist	D3 antag	a7 integrin act
CCCC(=O)N1CCC1(C)C(=O)NS(=O)(=O)c1cccc(Cl)c1 (stereo not given)	-5	0	nt
Cc1ccccc1OCCCCCNCCO	-33	-15	-27%
O=C(O)c1cc(NC(=O)C2CCCO2)cc(C(=O)O)c1 (stereo not given)	5	25	41%
COc1ccc(CNc2nc(S(=O)(=O)c3ccccc3)c(Cl)s2)cc1OC	9	11	-8%
Cc1cc(C(=O)OCC(=O)Nc2cccc([N+](=O)[O-])c2)c(C)o1	4	2	0%
COc1ccc2cc3cc(C(=O)NCCN4CCc5ccccc5C4)sc3nc2c1	-28	-93*	32%
O=C1C=CC(O)(c2cc(=O)c3c(O)cc(O)cc3o2)C=C1	-32	-80*	-40%
COc1ccc2c(C)c(CC(=O)N3CCN(C(=O)C4COc5ccccc5O4)CC3)c(=O)oc2c1C (stereo not given)	2	26	23%
O=C(NCc1ccncc1)c1cc(F)c(F)cc1Cl	24	3	24%
Cc1ccc(N2CCN(CCc3nc4cc(NS(C)(=O)=O)ccc4n3C)CC2)cc1	-6	0	-24%
O=c1c2c3c(sc2n(Cc2cc(=O)n4ccccc4n2)c(=O)n1-c1ccc(Cl)cc1)CCC3	0	nt	nt
